T1: UNK ZnF1-3 (human, UniProt Q9C0B0 31-174)
T1 sequence: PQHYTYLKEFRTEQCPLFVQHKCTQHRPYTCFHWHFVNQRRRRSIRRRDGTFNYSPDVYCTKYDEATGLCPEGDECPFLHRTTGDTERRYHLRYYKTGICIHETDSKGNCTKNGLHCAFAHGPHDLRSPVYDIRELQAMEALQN

B1: 86370578_86370698_3324_CDS_ENSMUSG00000021244_ENSMUST00000021670|mouse|control|control (ssRNA)
RNA: GGGAGUUCUACAGUCCGACGAUCUGGCCUCACAAACACCCUGUCCCGGUUGCCUUCUCCUCUGUUCAUUUUCUCACGACUGUCUUCUCUUCUACCCAUCAUUUUAUCAUGGAAAUCUUCUUGCUUGACCAGACCUGGACCACGCAACAGAGGAUUGAGCAUCA
B2: chr7:26236612:26236613:-_ENSG00000122566_ENST00000356674|hu_mus|motif|central (ssRNA)
RNA: GGGAGUUCUACAGUCCGACGAUCAACAAACAGCUUCUUCACAGUCACAUGGGCUCCUGGUUUUCCAGACUCCUCUCUUGCGGCAGCACGUUUUGGCUCAACUACCCUGCCAUCAAUGGAAUGGGGCCUUGCAGCCAUGGCAGCCAACAGAGGAUUGAGCAUCA
B3: chr1:163117127:163117128:-_ENSG00000143248_ENST00000313961|hu_mus|hu_hu_hu_mus_False|1_18 (ssRNA)
RNA: GGGAGUUCUACAGUCCGACGAUCUGCUACAAAGGAUGUAACUCAACUCACAGGGCAACUUUUGGAAGCCUGACCAGAUGACUACUUGAUUAGCUCCUUAUAAAAUUCAGAGCGCACAAAGCGAGGCAGAGAAUCCUUUUCCAUCAACAGAGGAUUGAGCAUCA
B4: chr16:45382771:45382772:-_ENSMUSG00000022661_ENSMUST00000163230|mus_mus|mus_mus_mus_hu_True|18_88 (ssRNA)
RNA: GGGAGUUCUACAGUCCGACGAUCCUGGGUCAUGUUAUAAGACAAAUGGAUAGGGAGGGCAUGCUUCUCAAAAAAUGUGAGCUAUUGUCUAAGACUAACAAUAUUUAUCUAGCUAUAUAAAAAUAAGAAAUGAAUAAGUUAAGACAACAGAGGAUUGAGCAUCA
B5: chr18:56819859:56819860:+_ENSG00000166562_ENST00000588875|hu_mus|hu_hu_hu_mus_True|38_38 (ssRNA)
RNA: GGGAGUUCUACAGUCCGACGAUCAACCUUGAUUACUCUGUGAACUAUCGGAAUGUCUCUUCCUUCAACCUUAAAAACAACUAUUUCACCAGCUCUGAUUGGGUCUUCCCGGAAAUUCGUGAGGAACAGCAGAUCUCCUCUGUGCAACAGAGGAUUGAGCAUCA
B6: 78791426_78796734_1209_CDS_ENSMUSG00000033088_ENSMUST00000109689|mouse|control|control (ssRNA)
RNA: GGGAGUUCUACAGUCCGACGAUCACUGCCAGAAUUCUCCUUCCUCUGGCCUGCUGUGUCUCCUCGGGCUGGGGACCUGGUGGCCUUUCGAGCACUGUCAGCUCUCAGUCCCUCCUGAGGCCUCCUUGGGAUCAUCUCUGUGAGCAACAGAGGAUUGAGCAUCA
B7: chr7:141450121:141450122:+_ENSG00000106028_ENST00000265304|hu_mus|hu_hu_hu_mus_True|28_98 (ssRNA)
RNA: GGGAGUUCUACAGUCCGACGAUCUCAUCCGUUCUAUUCCUUCUCUUUUGUCUGGUCACUCAGAAAUAUAAUGUUAUCAGCUAUGAUUGUUGUUGCUUGCCGCCUCACAUUAUUUUUAUCCAUGUACUCGCCAUAGUCCACUUUCAACAGAGGAUUGAGCAUCA
B8: 180848183_180848303_6210_CDS_ENSMUSG00000026494_ENSMUST00000161017|mouse|control|control (ssRNA)
RNA: GGGAGUUCUACAGUCCGACGAUCAUUGGACCUUUUCUUUUGGUUUUUGAGGCUCCUGCAUCUCCCUCCCACGGAGCUGCUGUUCUCGCUCAUGGAGUCCUGGGCUGAGGAUGCACUGCCGGUGGCCUCGCUGUCUCUCAUCAUCAACAGAGGAUUGAGCAUCA
B9: chr3:139078181:139078182:-_ENSG00000184432_ENST00000507777|hu_mus|FALSE|FALSE (ssRNA)
RNA: GGGAGUUCUACAGUCCGACGAUCCUGACUGGGUAAGUAAGUUCGGGCCAGGAAGGCAGCUUCUGGGAGUCUUCCUGUUCUGAUCAAGAGCUCUAGGCAAGCAUCAAGCUUGCCCUGUAAAAAAUAGCUCAUGAAUGCCACGUUCAACAGAGGAUUGAGCAUCA
B10: chr8:35894604:35894605:-_ENSMUSG00000031529_ENSMUST00000033929|mus_hu|FALSE|FALSE (ssRNA)
RNA: GGGAGUUCUACAGUCCGACGAUCCUAUAGCAAUGCUUUAUAGAAGACAAACAGCUUAUUUCUAGGCUGUCAGGGACUUCUAGAAUAUUGAUGUUGUUAUUAGAAACAAUCCUCUGUAAUCCAGUCCCAGGUUGAAAUCUGAUCCAACAGAGGAUUGAGCAUCA
B11: chr16:45382771:45382772:-_ENSMUSG00000022661_ENSMUST00000163230|mus_mus|mus_mus_mus_hu_True|18_68 (ssRNA)
RNA: B4 RNA with U50C, C68G, A69U, A73G
B12: chr1:151039735:151039736:+_ENSG00000213190_ENST00000368921|hu_mus|FALSE|FALSE (ssRNA)
RNA: GGGAGUUCUACAGUCCGACGAUCCCCAGGCCUUCCAGCUCCGACAGAUCCAGUUCUGGGAUGGGCAUCCUCCAGAAAAGAAAGGAGCUGUACUGGCUACUUACAGGGUCCCUCAUGAUCCCCUGUUAGCAAUGAAUGACUAGGCAACAGAGGAUUGAGCAUCA
B13: chr16:45382771:45382772:-_ENSMUSG00000022661_ENSMUST00000163230|mus_mus|mus_mus_mus_hu_True|38_68 (ssRNA)
RNA: GGGAGUUCUACAGUCCGACGAUCCUGGGUCAUGUUAUAAGACAAAUGGACAGGGAGGGCAUGCUUCUGUAAAGAUGUGAGCUAUUGUCUAAGACUAACAAUAUUGCUCUAGCUAUAAAAAUAAGUUAAAUGAAUAAGUUAAGACAACAGAGGAUUGAGCAUCA
B14: chr7:19156472:19156473:-_ENSG00000122691_ENST00000242261|hu_mus|FALSE|FALSE (ssRNA)
RNA: GGGAGUUCUACAGUCCGACGAUCGCUGCAGCUUGCCAUCUUGGAGUCCAGCUCGUCGCUCUGCAGGACCUGGUACAGGAAGUCGAUGUACCUGGCCGCCAGUUUGAGGGUCUGAAUCUUGCUCAGCUUGUCCGAGGGCAGCGUCAACAGAGGAUUGAGCAUCA

Numbering of substitutions follows the chain as printed. Whole data set: some 24,000 sequences, median “enrichment r” near 0.99, cut for the highest 2% near 3.7. Shown is part of a subset that was picked to be rich in the highest values.

In the experiment the target is T1, UNK ZnF1-3. The experiment in a line: nsRBNS (natural sequence RNA bind-n-seq); RBNS binding buffer (assumed for nsRBNS): 25 mM Tris pH 7.5, 150 mM KCl, 3 mM MgCl2, 0.01% Triton X-100, 500 ug/ml BSA, 20 U/ml SUPERase-In, 4 C; UNK is unkempt and MSI1 is Musashi-1; names of the RNAs are library labels; protein concentration not given here; high values mean tight binding.
B1 came in with a binding signal of 0.682 enrichment R.

In the case of B2, the binding signal came to 0.995 enrichment R.

The molecule B3 yielded a binding signal of 1.28 enrichment R.

Consider B4, for which the binding signal came out at 4.85 enrichment R.

As to B5, the binding signal stood at 0.808 enrichment R.

B6 displayed a binding signal of 0.647 enrichment R.

Regarding B7, the binding signal amounted to 0.444 enrichment R.

Consider B8, for which the binding signal was 0.445 enrichment R.

As to B9, the binding signal amounted to 0.848 enrichment R.

In the case of B10, the binding signal was determined as 0.4 enrichment R.

For B11, the binding signal was 5.64 enrichment R.

Regarding B12, the binding signal stood at 1.11 enrichment R.

B13 had a binding signal of 9.94 enrichment R.

On to B14, for which the binding signal stood at 0.84 enrichment R.

(Values after article PMC12136788.)
